Data reported in the antibiotic and cytotoxicity screens of Wong et al. (2023).
Hit rate of the full screen: of about 39,000 compounds, about 3,300 (8.5%) were called active. The sample as a whole holds a higher share of actives than the screen did.

system: HepG2; assay: cytotoxicity call (relative viability < 0.9); settings: 10 µM

| SMILES | cytotoxicity call |
| --- | --- |
| COc1ccc(CN(C)C[C@H]2OCCCC[C@H](C)Oc3ccc(NC(=O)NC4CCCCC4)cc3C(=O)N([C@@H](C)CO)C[C@@H]2C)cc1 | inactive |
| C[C@@H]1CN([C@H](C)CO)C(=O)c2cc(NS(C)(=O)=O)ccc2O[C@@H](C)CCCCO[C@H]1CN(C)C(=O)Nc1ccc(C(F)(F)F)cc1 | inactive |
| Cc1noc(C)c1NC(=O)Nc1ccc2c(c1)C(=O)N([C@H](C)CO)C[C@@H](C)[C@@H](CN(C)Cc1ccc3c(c1)OCO3)OCCCC[C@H](C)O2 | inactive |
| C=CC[C@H](CC(=O)N[C@@H](CO)Cc1ccccc1)C(=O)N[C@@H](COC(=O)[C@@H](CC=C)Cc1ccc(F)cc1)Cc1ccccc1 | inactive |
| COc1ccc(COCC23Oc4ccccc4[C@H]([C@H]2COC(=O)NCCCCCC(=O)NO)n2c(c4c(c(C(C)=O)c2=O)C(=O)N(C)C4=O)N3C)cc1 | inactive |
| C[C@@H]1CN([C@H](C)CO)C(=O)c2cc(NC(=O)CCCN(C)C)ccc2O[C@H]1CN(C)S(=O)(=O)c1ccc(Cl)cc1 | inactive |
| C[C@H](CO)N1C[C@H](C)[C@@H](CN(C)C(=O)Nc2ccc3c(c2)OCO3)Oc2ccc(NC(=O)C3CC3)cc2CC1=O | inactive |
| Nc1nnc(SC[C@@H](O)CO)s1 | inactive |
| CCC(C)C1NC(=O)C(CCNCS(=O)(=O)[O-])NC(=O)C(NC(=O)C(CCNCS(=O)(=O)[O-])NC(=O)C(NC(=O)C(CCNCS(=O)(=O)[O-])NC(=O)CCCCC(C)C)C(C)O)CCNC(=O)C(C(C)O)NC(=O)C(CCNCS(=O)(=O)[O-])NC(=O)C(CCNCS(=O)(=O)[O-])NC(=O)C(C(C)CC)NC1=O.[Na+].[Na+].[Na+].[Na+].[Na+] (stereo not given) | active |
| C[C@H]1CN([C@@H](C)CO)C(=O)c2cccc(NC(=O)c3ccc(-c4nccs4)cc3)c2O[C@H]1CN(C)S(=O)(=O)c1ccc(Cl)cc1 | inactive |
| C[C@@H]1CN([C@H](C)CO)C(=O)c2cc(NS(=O)(=O)c3ccc(F)cc3)ccc2O[C@@H]1CN(C)S(C)(=O)=O | inactive |
| C=CCN([C@@H](Cc1ccccc1)[C@@H](O)c1cn(CCCNC(=O)C(=O)NC)nn1)S(=O)(=O)c1ccccc1[N+](=O)[O-] | inactive |
| COc1cccc(NC(=O)N(C)C[C@H]2Oc3ncc(C#Cc4cccnc4)cc3C(=O)N([C@H](C)CO)C[C@H]2C)c1 | inactive |
| C[C@H](CO)N1C[C@H](C)[C@H](CN(C)Cc2ccncc2)Oc2ccc(NC(=O)Nc3cccc4ccccc34)cc2CC1=O | active |
| CO[C@H]1CN(C)C(=O)c2cc(NS(=O)(=O)CC(F)(F)F)ccc2OC[C@H](C)N(C(=O)c2ccc3c(c2)OCO3)C[C@H]1C | inactive |
| CC(C)NC(=O)N(C)C[C@@H]1Oc2ccc(NC(=O)NC3CCCCC3)cc2C(=O)N([C@@H](C)CO)C[C@H]1C | inactive |
| C[C@@H]1CN([C@@H](C)CO)C(=O)c2cc(NS(=O)(=O)c3ccc(Cl)cc3)ccc2O[C@@H](C)CCCCO[C@H]1CN(C)Cc1ccc(C(F)(F)F)cc1 | active |
| C[C@@H]1CN([C@H](C)CO)C(=O)c2cccc(NC(=O)c3ccc(-c4nccs4)cc3)c2O[C@@H]1CN(C)CC1CCCCC1 | inactive |
| C[C@H]1CN([C@@H](C)CO)C(=O)c2cccc(NC(=O)Nc3cccc4ccccc34)c2O[C@H]1CN(C)S(=O)(=O)c1ccc(F)cc1 | inactive |
| C[C@@H]1CCCCO[C@H](CN(C)Cc2ccc3c(c2)OCO3)[C@H](C)CN([C@@H](C)CO)C(=O)c2cc(NC(=O)Nc3ccc4c(c3)OCO4)ccc2O1 | active |
| Cl.Cl.N=C(NCCCCCCNC(=N)NC(=N)Nc1ccc(Cl)cc1)NC(=N)Nc1ccc(Cl)cc1 | active |

| SMILES | cytotoxicity call |
| --- | --- |
| Cc1noc(C)c1NC(=O)Nc1ccc2c(c1)CC(=O)N([C@H](C)CO)C[C@@H](C)[C@@H](CN(C)Cc1ccc(C(F)(F)F)cc1)O2 | inactive |
| Cc1noc(C)c1NC(=O)Nc1ccc2c(c1)C(=O)N([C@@H](C)CO)C[C@@H](C)[C@H](CN(C)Cc1ccc(Oc3ccccc3)cc1)O2 | inactive |
| C#CCN(O[C@@H](/C=C/[C@@H](O)Cc1ccccc1)C1CC1)[C@@H](Cc1ccc(-n2cc(COc3ccccc3/C=C(C)/C=C/C(=O)NO)nn2)cc1)C(=O)OC | inactive |
| C[C@@H]1CCCCO[C@@H](CN(C)Cc2ccc(C(F)(F)F)cc2)[C@H](C)CN([C@@H](C)CO)C(=O)c2cc(NC(=O)C3CCCCC3)ccc2O1 | inactive |
| COc1ccc2c3c([nH]c2c1)[C@@H](CO)N(C[C@]13CCN(CC1)C(=O)Nc1cccc(c1)F)C(=O)c1ccc(cc1)F | inactive |
| Cc1ccc(S(=O)(=O)N(C)C[C@H]2OCCCC[C@H](C)Oc3ccc(NC(=O)Nc4cccc5ccccc45)cc3C(=O)N([C@@H](C)CO)C[C@@H]2C)cc1 | inactive |
| C[C@@H]1CN([C@H](C)CO)C(=O)c2cccc(NS(=O)(=O)c3ccc(Cl)cc3)c2O[C@H]1CN(C)Cc1ccc(Cl)c(Cl)c1 | inactive |
| C[C@@H]1CN([C@@H](C)CO)C(=O)c2cccc(NC(=O)c3nc4ccccc4s3)c2O[C@H]1CN(C)CC1CCCCC1 | inactive |
| C[C@@H]1CCCCO[C@H](CN(C)Cc2ccc(Cl)c(Cl)c2)[C@@H](C)CN([C@@H](C)CO)C(=O)c2cc(NC(=O)NC3CCCCC3)ccc2O1 | inactive |
| COc1ccc(CN(C)C[C@@H]2OCCCC[C@H](C)Oc3ccc(NC(=O)Nc4ccc(F)cc4)cc3C(=O)N([C@@H](C)CO)C[C@H]2C)cc1 | inactive |
| COc1ccc(S(=O)(=O)N(C)C[C@@H]2Oc3ccc(N(C)C)cc3C(=O)N([C@@H](C)CO)C[C@H]2C)cc1 | active |
| CN1CCN(C(=O)C[C@@H]2CC[C@@H]3[C@@H](COc4ccc(NC(=O)c5cscn5)cc4C(=O)N3C)O2)CC1 | inactive |
| Cc1noc(C)c1S(=O)(=O)Nc1ccc2c(c1)C(=O)N([C@H](C)CO)C[C@H](C)[C@@H](CN(C)Cc1ccc(C(=O)Nc3ccccc3N)cc1)OCCCC[C@@H](C)O2 | active |
| COCCOC(=O)N1C(=O)[C@@]2(c3cc(C#Cc4ccc(OC)cc4)ccc31)[C@H](C(=O)N1CCCCCCC1)[C@H]1C(=O)O[C@H](c3ccccc3)[C@H](c3ccccc3)N1[C@@H]2c1ccc(OCCO)cc1 | inactive |
| C[C@@H]1CN([C@@H](C)CO)C(=O)c2cccc(NS(=O)(=O)c3cccs3)c2O[C@@H]1CN(C)S(C)(=O)=O | inactive |
| COc1cc(/C=C/C(=O)N2CCC=CC2=O)cc(OC)c1OCCOCCOCCOCCC(=O)OC(C)(C)C | active |
| C[C@@H]1CN([C@@H](C)CO)C(=O)c2cc(N(C)C)ccc2O[C@@H](C)CCCCO[C@H]1CN(C)Cc1ccc(C(F)(F)F)cc1 | inactive |
| Cc1ccnc([C@@H](N)C2CC2)c1 | inactive |
| O=C(O)c1ccc(N[C@@H]2O[C@H](CO)[C@@H](O)[C@@H]2O)cc1 | inactive |
| C[C@H](CO)N1C[C@H](C)[C@H](CN(C)Cc2ccc(Oc3ccccc3)cc2)Oc2ccc(NC(=O)Cc3ccccc3)cc2CC1=O | inactive |
| C[C@@H]1CN([C@H](C)CO)C(=O)c2cccc(NS(=O)(=O)c3ccccc3)c2O[C@H]1CN(C)Cc1ccc(Oc2ccccc2)cc1 | inactive |
